Experimental data published in PubChem BioAssay.
Results filed as inconclusive are left out. Active and inactive are the calls of the source.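 The calls were made as follows, unless noted: active = normalized viability below 100% at a tested concentration; inactive = the rest.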

What was measured:
[1] = viability loss in pontine glioma line – cell-based, SU-DIPG-XVII, MIPE5.0, CellTiter-Glo, qHTS, dose response (AID 1347060; cut-off not given, nearly all actives have AC50 up to about 26 µM;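 as to AC50: cells exposed to compound for 48 hours before viability readout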); settings: CellTiter-Glo ATP luminescence
[2] = viability loss in pontine glioma line – cell-based, SU-DIPG-XXV, MIPE5.0, CellTiter-Glo, qHTS, dose response (AID 1347065; cut-off not given, nearly all actives have AC50 up to about 26 µM;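 also: cells exposed to compound for 48 hours before ATP readout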); settings: CellTiter-Glo ATP luminescence
[3] = JHH-DIPG-1 glioma cell viability, MIPE5.0 library, CellTiter-Glo luminescence, qHTS (AID 1347067; cut-off not given, nearly all actives have AC50 up to about 26 µM;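 also: cells exposed to compound for 48 hours before readout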); settings: JHH-DIPG-1 glioma viability, CellTiter-Glo ATP luminescence
[4] = viability loss in pontine glioma line – cell-based, JHH-DIPG-1, MIPE4.0, CellTiter-Glo, qHTS, dose response (AID 1347062; cut-off not given, nearly all actives have AC50 up to about 27 µM;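 as to AC50: cells exposed to compound for two days before readout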); settings: JHH-DIPG-1 viability, CellTiter-Glo ATP luminescence
[5] = viability loss in pontine glioma line – cell-based, SU-DIPG-IV, MIPE4.0, CellTiter-Glo, qHTS, dose response (AID 1347063; cut-off not given, nearly all actives have AC50 up to about 30 µM;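 also: compound exposure lasted 48 hours before the viability readout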); settings: CellTiter-Glo ATP luminescence
[6] = viability loss in pontine glioma line – cell-based, SU-DIPG-XIII, MIPE5.0, CellTiter-Glo, qHTS, dose response (AID 1347064; cut-off not given, nearly all actives have AC50 up to about 23 µM;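 as to AC50: cells exposed to compound for 48 hours before the viability read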); settings: CellTiter-Glo ATP luminescence
[7] = growth inhibition of DIPG cells – cell-based, MIPE4.0 library, CellTiter-Glo luminescence, qHTS (AID 1347066; cut-off not given, nearly all actives have AC50 up to about 30 µM;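 also: cells exposed to compound for 48 hours before readout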); settings: SU-DIPG-VI viability, CellTiter-Glo ATP luminescence
[8] = growth inhibition of DIPG cells – cell-based, MIPE5.0 library, qHTS (AID 1347068; cut-off not given, nearly all actives have IC50 up to about 30 µM;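 as to IC50: cells exposed to compound for 48 hours before viability readout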); settings: SU-DIPG-XXV viability
[9] = viability loss with induced miR-34 in A549 – imaging, A549 dox-inducible miR-34, nuclei and caspase counts, primary screen (AID 1347080;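 active = compounds whose cell count with miR-34 switched on is under 0.7 times the count with it off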); settings: A549 miR-34 inducible, Hoechst nuclei count, 48 h
[10] = compounds altering HSF1 focus formation in cells – imaging, Selleck Cancer Library (AID 1347162; in the data active = plate-normalised HSF1 focus index below about 0.46); settings: human cells, HSF1 nuclear foci imaging, at 10 µM; SSMD: measured here: HSF1 foci SSMD mean; cell count: measured here: cell number; plate-normalised HSF1 focus index: stronger effect = lower value
[11] = MELAS cybrid and Rieske KO viability enhancers – cell-based, MELAS cybrids, Rieske KO mouse fibroblasts, CellTiter-Glo, primary screen (AID 1508586;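 active = mean z-score across replicates of 1.96 or higher in either the MELAS or the Rieske mutant cell line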;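 also: z relative to plate mean and SD of compound and empty wells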); settings: low glucose
[12] = drug combination growth inhibition, ovarian cancer – cell-based, oncology-focused library, rucaparib conditional, profiling panel (AID 1508598); settings: patient-derived ovarian cancer cells, CellTiter-Glo viability, 144 h, stronger effect = lower value
[13] = stronger effect = lower value, cell number ratio, induced over uninduced
[14] = measured here: relative caspase fold change +Dox/-Dox
[15] = measured here: total cells with miR-34 induction, stronger effect = lower value
[16] = measured here: total cells without miR-34 induction
[17] = MELAS cybrid survival, CellTiter-Glo 48 h, stronger effect = higher value
[18] = Rieske KO mouse fibroblast survival, CellTiter-Glo 72 h
[19] = at 0.000305 µM, OCI-C5x cells, with rucaparib 10 µM, 100% = cells with rucaparib alone
[20] = at 0.000305 µM, OCI-C5x cells, without rucaparib
[21] = at 0.000305 µM, OCI-P5x cells, with rucaparib 20 µM, 100% = cells with rucaparib alone
[22] = at 0.000305 µM, OCI-P5x cells, without rucaparib
[23] = at 0.00122 µM, OCI-C5x cells, with rucaparib 10 µM, 100% = cells with rucaparib alone
[24] = at 0.00122 µM, OCI-C5x cells, without rucaparib
[25] = at 0.00122 µM, OCI-P5x cells, with rucaparib 20 µM, 100% = cells with rucaparib alone
[26] = at 0.00122 µM, OCI-P5x cells, without rucaparib
[27] = at 0.00488 µM, OCI-C5x cells, with rucaparib 10 µM, 100% = cells with rucaparib alone
[28] = at 0.00488 µM, OCI-C5x cells, without rucaparib
[29] = at 0.00488 µM, OCI-P5x cells, with rucaparib 20 µM, 100% = cells with rucaparib alone
[30] = at 0.00488 µM, OCI-P5x cells, without rucaparib
[31] = at 0.0195 µM, OCI-C5x cells, with rucaparib 10 µM, 100% = cells with rucaparib alone
[32] = at 0.0195 µM, OCI-C5x cells, without rucaparib
[33] = at 0.0195 µM, OCI-P5x cells, with rucaparib 20 µM, 100% = cells with rucaparib alone
[34] = at 0.0195 µM, OCI-P5x cells, without rucaparib
[35] = at 0.0781 µM, OCI-C5x cells, with rucaparib 10 µM, 100% = cells with rucaparib alone
[36] = at 0.0781 µM, OCI-C5x cells, without rucaparib
[37] = at 0.0781 µM, OCI-P5x cells, with rucaparib 20 µM, 100% = cells with rucaparib alone
[38] = at 0.0781 µM, OCI-P5x cells, without rucaparib
[39] = at 0.313 µM, OCI-C5x cells, with rucaparib 10 µM, 100% = cells with rucaparib alone
[40] = at 0.313 µM, OCI-C5x cells, without rucaparib
[41] = at 0.313 µM, OCI-P5x cells, with rucaparib 20 µM, 100% = cells with rucaparib alone
[42] = at 0.313 µM, OCI-P5x cells, without rucaparib
[43] = at 1.25 µM, OCI-C5x cells, with rucaparib 10 µM, 100% = cells with rucaparib alone
[44] = at 1.25 µM, OCI-C5x cells, without rucaparib
[45] = at 1.25 µM, OCI-P5x cells, with rucaparib 20 µM, 100% = cells with rucaparib alone
[46] = at 1.25 µM, OCI-P5x cells, without rucaparib
[47] = at 5 µM, OCI-C5x cells, with rucaparib 10 µM, 100% = cells with rucaparib alone
[48] = at 5 µM, OCI-C5x cells, without rucaparib
[49] = at 5 µM, OCI-P5x cells, with rucaparib 20 µM, 100% = cells with rucaparib alone
[50] = at 5 µM, OCI-P5x cells, without rucaparib

C=C1C(=O)OC2/C=C(/C)CC/C=C(/C)CCC12 (configuration not stated)
active: AC50 [1] 20.9 µM | AC50 [2] 18.6 µM | AC50 [3] 16.6 µM

CC(/C=C1\SC(=S)N(CC(=O)O)C1=O)=C\c1ccccc1
inactive: outcome [1] | outcome [4] | outcome [5] | outcome [6] | outcome [2] | outcome [7] | outcome [3]

Cn1cnc(=N)c2[nH]cnc21
7250: cell count [10]
0.712: fold change [9, 14]
2.26: SSMD [10]
-0.808: z-score [11, 18]
9400: cell count [9, 15]
inactive: outcome [1] | outcome [6] | outcome [2] | outcome [3] | outcome [8] | fold change [9, 13] 0.904 | plate-normalised HSF1 focus index [10] 1.08 | z-score [11, 17] -0.304 | viability [12, 19] 112% | viability [12, 20] 111% | viability [12, 23] 111% | viability [12, 24] 114% | viability [12, 25] 100% | viability [12, 27] 107% | viability [12, 28] 119% | viability [12, 29] 108% | viability [12, 31] 114% | viability [12, 32] 112% | viability [12, 33] 113% | viability [12, 34] 102% | viability [12, 35] 107% | viability [12, 36] 111% | viability [12, 37] 116% | viability [12, 38] 107% | viability [12, 39] 112% | viability [12, 40] 116% | viability [12, 41] 107% | viability [12, 42] 109% | viability [12, 43] 110% | viability [12, 44] 115% | viability [12, 45] 109% | viability [12, 46] 109% | viability [12, 47] 100% | viability [12, 48] 125% | viability [12, 49] 116% | viability [12, 50] 110%
active: AC50 [4] 4.69 µM | AC50 [5] 4.69 µM | AC50 [7] 0.235 µM | viability [12, 21] 99% | viability [12, 22] 94.2% | viability [12, 26] 97.1% | viability [12, 30] 99.6%
10400: cell count [9, 16]

C[C@H](NC(=O)/C(C#N)=C/c1cccc(Br)n1)c1ccccc1
active: AC50 [1] 7.42 µM | AC50 [4] 9.35 µM | AC50 [5] 7.43 µM | AC50 [6] 7.42 µM | AC50 [2] 3.72 µM | AC50 [7] 14.8 µM | AC50 [3] 9.34 µM

Cc1c(NC(=O)OC[C@@H]2COCCN2)cn2ncnc(Nc3ccc4c(cnn4Cc4cccc(F)c4)c3)c12
active: AC50 [1] 23.5 µM | viability [12, 30] 96.9% | viability [12, 34] 98.1% | viability [12, 38] 98% | viability [12, 42] 96.4% | viability [12, 45] 96.9% | viability [12, 46] 92.8% | viability [12, 47] 89.2% | viability [12, 49] 92.1% | viability [12, 50] 96.9%
inactive: viability [12, 19] 137% | viability [12, 20] 137% | viability [12, 21] 115% | viability [12, 22] 112% | viability [12, 23] 131% | viability [12, 24] 144% | viability [12, 25] 114% | viability [12, 26] 111% | viability [12, 27] 117% | viability [12, 28] 132% | viability [12, 29] 109% | viability [12, 31] 119% | viability [12, 32] 133% | viability [12, 33] 109% | viability [12, 35] 116% | viability [12, 36] 139% | viability [12, 37] 111% | viability [12, 39] 121% | viability [12, 40] 133% | viability [12, 41] 103% | viability [12, 43] 121% | viability [12, 44] 140% | viability [12, 48] 144%

CSc1cccc(Nc2ncc3cc(-c4c(Cl)cccc4Cl)c(=O)n(C)c3n2)c1
active: AC50 [1] 1.48 µM | AC50 [2] 1.05 µM | AC50 [3] 1.18 µM

Clc1ccc(COC(Cn2ccnc2)c2ccc(Cl)cc2Cl)cc1 (configuration not stated)
active: AC50 [1] 18.6 µM | AC50 [2] 16.6 µM | AC50 [3] 13.2 µM

Cc1cnc(Nc2cccc(CN3CCOCC3)c2)nc1Nc1cccc(S(=O)(=O)NC(C)(C)C)c1
active: AC50 [1] 0.332 µM | AC50 [4] 7.43 µM | AC50 [5] 5.26 µM | AC50 [6] 2.95 µM | AC50 [2] 1.18 µM | AC50 [7] 14.8 µM | AC50 [3] 2.35 µM

O=C(c1ccc(F)cc1)N1CCC[C@H](c2nc(-c3ccc(F)cc3)no2)C1
inactive: outcome [1] | outcome [4] | outcome [5] | outcome [6] | outcome [2] | outcome [7] | outcome [3] | outcome [8]

C=C[C@H]1CN2CCC1C[C@@H]2C(O)c1ccnc2ccc(OC)cc12 (some centres not stated)
0.977: fold change [9, 14]
5880: cell count [9, 16]
5680: cell count [9, 15]
inactive: outcome [1] | outcome [4] | outcome [5] | outcome [6] | outcome [2] | outcome [7] | outcome [3] | outcome [8] | fold change [9, 13] 0.966

CCN(CC)CCNC(=O)c1ccc2nc(-c3ccccc3)c(-c3ccc(CN4CCC(n5c(=O)[nH]c6ccccc65)CC4)cc3)nc2c1
active: AC50 [1] 11.8 µM | AC50 [4] 8.33 µM | AC50 [5] 4.69 µM | AC50 [6] 14.8 µM | AC50 [2] 10.5 µM | AC50 [7] 3.32 µM | AC50 [3] 10.5 µM | IC50 [8] 7.42 µM

COc1cc(NC(=O)c2ccc(-c3ccc(Cl)cc3)o2)cc(OC)c1
inactive: outcome [1] | outcome [6] | outcome [2] | outcome [7] | outcome [3] | outcome [8] | fold change [9, 13] 0.861 | z-score [11, 17] -0.392
0.756: fold change [9, 14]
active: AC50 [4] 0.935 µM | AC50 [5] 6.62 µM
9550: cell count [9, 15]
0.568: z-score [11, 18]
11100: cell count [9, 16]

O=C(O)[C@H](CC(=O)N1C[C@H]2CCCC[C@H]2C1)Cc1ccccc1
inactive: outcome [1] | outcome [4] | outcome [5] | outcome [6] | outcome [2] | outcome [7] | outcome [3] | outcome [8]
